From PubChem BioAssay

What follows are compounds tested against Left-right determination factor 2 (Homo sapiens) (UniProt O00292) (assay: small molecules binding LEFTY2 protein – biochemical, small-molecule microarray, 635 nm fluorescence scan, primary screen (AID 1110)). Conditions: higher = more signal.
Sequence of Left-right determination factor 2 (Homo sapiens) (O00292 whole entry, looked up): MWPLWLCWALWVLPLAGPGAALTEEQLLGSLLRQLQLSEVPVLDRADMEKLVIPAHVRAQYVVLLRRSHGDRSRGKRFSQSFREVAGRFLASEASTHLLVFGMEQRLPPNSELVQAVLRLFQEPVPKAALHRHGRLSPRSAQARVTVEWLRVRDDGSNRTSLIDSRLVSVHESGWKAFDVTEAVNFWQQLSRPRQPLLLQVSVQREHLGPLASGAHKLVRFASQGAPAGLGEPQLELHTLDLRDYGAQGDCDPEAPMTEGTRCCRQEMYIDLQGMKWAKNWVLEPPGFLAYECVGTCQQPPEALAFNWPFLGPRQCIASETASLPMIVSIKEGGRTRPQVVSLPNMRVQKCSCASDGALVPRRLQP
Compound `CCC(=O)[C@]12O[C@@]3([C@@H]4C(=O)OCC[C@@H]41)N(CC)C(C)=C(C(=O)OC)[C@@H](c1ccccc1)N3C2=O` has a composite z-score of 0.594.
Work on `COCCOC(=O)N1C(=O)[C@@]2(c3cc(C#CC4=CCCCC4)ccc31)[C@H](c1ccc(O)cc1)N1[C@H](c3ccccc3)[C@H](c3ccccc3)OC(=O)[C@H]1[C@@H]2C(=O)N1CCCCCCC1` yielded a composite z-score of 0.8.
`O=C(CS)NCCCCCNC(=O)[C@H]1C[C@H]2C(=O)N3CCC[C@H]3C(=O)N2[C@H]1c1ccc(O)cc1` showed a composite z-score of 0.679.
Compound `CSCC[C@@H]1NC(=O)CC=C[C@@H](C)COC(=O)[C@H](CCSC)NC(=O)CC=C[C@@H](C)COC1=O` has a composite z-score of 0.42.
Compound `COCCOC(=O)N1C(=O)[C@@]2(c3cc(C#CCNC(N)=O)ccc31)[C@H](C(=O)N1CCCCCCC1)[C@H]1C(=O)O[C@H](c3ccccc3)[C@H](c3ccccc3)N1[C@@H]2c1ccccc1OCCO` has a composite z-score of 1.09.
For `O=C1O[C@H](c2ccccc2)[C@H](c2ccccc2)N2[C@H]1[C@@H](C(=O)Nc1nc3ccccc3s1)[C@]1(C(=O)Nc3ccc(C#CC4(O)CCCCCC4)cc31)[C@H]2c1ccc(O)cc1`, the composite z-score was 0.596.
`CC[C@H]1C2=C3C(CC[C@H]4C(OC)OC[C@](C)([C@@H]34)N(C(=O)OC(C)(C)C)C2)C(CO)C1CO` (stereo partly specified) was tested, and the composite z-score was 0.221.
`CC(C)(C)OC(=O)CC[C@@]1(C(=O)NCc2ccccc2)N=C(c2ccc(OCCCO)cc2)O[C@@H]1c1ccccc1` showed a composite z-score of 0.144.
For `CC(C)[Si](OCC[C@H]1O[C@]2(C(=O)N(Cc3ccccc3)c3ccccc32)[C@@H](C)[C@@H]1[Si](C)(C)O)(C(C)C)C(C)C`, the composite z-score was -0.261.
With `C[C@H]1COC(=O)[C@H](Cc2ccccc2)NC(=O)[C@@H](C)COC(=O)[C@H](Cc2ccccc2)NC1=O` the composite z-score was 0.597.
Compound `COc1ccc([Si](C)(C)[C@H]2[C@H](CC(=O)N3Cc4ccccc4C[C@H]3CO)O[C@@]3(C(=O)N(Cc4cccc(N5CCOC5=O)c4)c4ccccc43)[C@@H]2C)cc1` has a composite z-score of 0.91.
With `CO[C@H]1COC(=O)[C@@H](OCc2ccccc2)C=C[C@H](C)[C@@H](OC)COC(=O)[C@H](OCc2ccccc2)C=C[C@@H]1C` the composite z-score was 0.348.
With `C=C(COC)C(=O)CC[C@H](OC(=O)c1ccccc1-c1ccccc1C(=O)O)c1cccc(OCCO)c1` the composite z-score was 0.757.
`Cc1ccc(S[C@]2(C(=O)O)CC(=O)N(Cc3ccccc3)[C@@H]2c2ccc(CO)cc2)cc1` was tested, and the composite z-score was -1.29.
Compound `O=C(O)[C@@H]1Cc2c([nH]c3ccccc23)[C@@H](c2ccccc2)N1` has a composite z-score of 0.414.

The compounds below were run against Calmodulin-1 (Homo sapiens) (UniProt P0DP23) (assay: small molecules binding calmodulin-1 with EGTA – biochemical, small-molecule microarray, Cy5-labelled CALM1, profiling panel (AID 1111;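 further: labelled calmodulin applied in Tris saline Tween buffer holding calcium plus EGTA and DTT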)). Conditions: Cy5-CALM1 binding fluorescence, higher = more signal.
`C=CCN1C(=O)[C@@]2(Cc3ccccc3)N=C(c3ccc(OCCCO)cc3)O[C@H]2c2ccccc21` showed a composite z-score of 0.0185.
With `CC(=O)Nc1ccc([C@H]2[C@H](C)CC[C@H]3C(=O)N4[C@@H](CC[C@@H](C)[C@@H]4c4ccc(NC(C)=O)cc4)C(=O)N32)cc1` the composite z-score was 0.184.
Compound `COc1cc2c(cc1OC)CN(C(=O)[C@@H]1[C@H]3C(=O)O[C@H](c4ccccc4)[C@H](c4ccccc4)N3[C@H](c3ccccc3OCCO)[C@@]13C(=O)Nc1ccccc13)CC2` has a composite z-score of 0.421.
Work on `CCOC(=O)C[C@H]1[C@H](OC(=O)Cc2ccc3c(c2)OCO3)[C@@H](NC(=O)c2ccc3ccccc3c2)c2cc(OCCCO)ccc2N1C(=O)Cc1ccc(OC)cc1` yielded a composite z-score of 1.19.
`CO[C@@H]1COC(=O)[C@H](C)NC(=O)CC=C[C@@H](C)[C@H](OC)COC(=O)[C@H](C)NC(=O)CC=C[C@H]1C` gave a composite z-score of -0.202.
`CO[C@H]1COC(=O)CC=C[C@H](C)COC(=O)[C@@H](OCc2ccccc2)C=C[C@@H]1C` was tested, and the composite z-score was -1.51.
Work on `CCCC[C@@H]1C[C@H]1[C@@H](NC(=O)c1ccccc1)c1ccccc1C(F)(F)F` yielded a composite z-score of 1.04.
`CO[C@@H]1COC(=O)[C@H](C)NC(=O)CC=C[C@@H](C)[C@H](NS(=O)(=O)c2ccc(C)cc2)COC(=O)CC=C[C@@H]1C` was tested, and the composite z-score was -0.356.
Compound `CC(=O)NCCCC[C@@H]1NC(=O)[C@H]2C[C@@H](C(=O)NCCCCCCN(C)C)[C@@H](c3cccc(OCCO)c3)N2C1=O` has a composite z-score of -1.81.
Compound `NC(=O)NCC#Cc1ccc2c(c1)[C@]1(C(=O)N2)[C@H](c2ccccc2OCCO)N2[C@H](c3ccccc3)[C@H](c3ccccc3)OC(=O)[C@H]2[C@@H]1C(=O)N1CCN(c2ncccn2)CC1` has a composite z-score of 0.427.
`C[C@]1(C(=O)NCc2ccccc2)c2ccccc2C(=O)N(Cc2cc(C(F)(F)F)cc(C(F)(F)F)c2)[C@H]1c1ccc(CO)cc1` gave a composite z-score of 0.956.
`C=C(COC)/C(=C/C[C@@H](OC(C)=O)c1cccc(OCCO)c1)c1cc(C(=O)OC)ccc1OC` showed a composite z-score of -0.39.
`COC(=O)[C@H]1[C@@H]2COc3ccccc3[C@H]2N[C@H]1C(=O)OC` gave a composite z-score of 0.623.
`CCc1cccc(NC(=O)O[C@H]2[C@H](OC(=O)Nc3ccccc3)[C@@H](OC(=O)Nc3ccccc3)[C@@H](OC)O[C@@H]2CO)c1` showed a composite z-score of 1.19.
`C=CCN1C(=O)[C@]2(O[C@H](CCn3cc(CCO)nn3)[C@@H]([Si](C)(C)c3ccc(OC)cc3)[C@@H]2C)c2cc(NC(=O)c3ccc(OC)cc3)ccc21` was tested, and the composite z-score was 0.289.
`C=C(COC)/C(=C/C[C@H](OC(C)=O)c1ccc(OCCO)cc1)c1cnc2ccccc2c1` gave a composite z-score of 0.339.
Compound `[N-]=[N+]=NCc1ccccc1C[C@]1(C(=O)N2CCCCC2)N=C(c2ccc(OCCCO)cc2)O[C@H]1c1ccccc1CN=[N+]=[N-]` has a composite z-score of 1.67.
Work on `CO[C@H]1O[C@H](CO)[C@@H](OC(=O)Nc2ccccc2)[C@H](OC(=O)Nc2ccc3c(c2)OCO3)[C@@H]1OC(=O)Nc1ccc2c(c1)OCO2` yielded a composite z-score of 1.92.
Work on `CCOC(=O)C1=C[C@@H](c2ccccc2)N(S(=O)(=O)c2ccc(C)cc2)[C@H]1c1ccc(F)cc1` yielded a composite z-score of 0.37.
Compound `CCCC=C(CCC)[C@@H](NC(=O)c1ccc(C(F)(F)F)cc1)c1ccccc1` has a composite z-score of 0.815.
Compound `COC(=O)C[C@H]1O[C@]2(C(=O)N(Cc3ccccc3)c3ccc(I)cc32)[C@@H](C)[C@@H]1[Si](C)(C)c1ccc(OC)cc1` has a composite z-score of 0.267.
For `CCC(=O)[C@]12O[C@@]3([C@@H]4C(=O)OCC[C@@H]41)N(CC)C(C)=C(C(=O)OC)[C@@H](c1ccccc1)N3C2=O`, the composite z-score was -0.42.
`COCCOC(=O)N1C(=O)[C@@]2(c3cc(C#CC4=CCCCC4)ccc31)[C@H](c1ccc(O)cc1)N1[C@H](c3ccccc3)[C@H](c3ccccc3)OC(=O)[C@H]1[C@@H]2C(=O)N1CCCCCCC1` was tested, and the composite z-score was 1.11.
For `O=C(CS)NCCCCCNC(=O)[C@H]1C[C@H]2C(=O)N3CCC[C@H]3C(=O)N2[C@H]1c1ccc(O)cc1`, the composite z-score was 1.45.
In the case of `CSCC[C@@H]1NC(=O)CC=C[C@@H](C)COC(=O)[C@H](CCSC)NC(=O)CC=C[C@@H](C)COC1=O`, the composite z-score is reported as -1.21.
`COCCOC(=O)N1C(=O)[C@@]2(c3cc(C#CCNC(N)=O)ccc31)[C@H](C(=O)N1CCCCCCC1)[C@H]1C(=O)O[C@H](c3ccccc3)[C@H](c3ccccc3)N1[C@@H]2c1ccccc1OCCO` gave a composite z-score of 0.886.
Work on `O=C1O[C@H](c2ccccc2)[C@H](c2ccccc2)N2[C@H]1[C@@H](C(=O)Nc1nc3ccccc3s1)[C@]1(C(=O)Nc3ccc(C#CC4(O)CCCCCC4)cc31)[C@H]2c1ccc(O)cc1` yielded a composite z-score of 1.94.
Compound `CC[C@H]1C2=C3C(CC[C@H]4C(OC)OC[C@](C)([C@@H]34)N(C(=O)OC(C)(C)C)C2)C(CO)C1CO` (stereo partly specified) has a composite z-score of 2.27.
With `CC(C)(C)OC(=O)CC[C@@]1(C(=O)NCc2ccccc2)N=C(c2ccc(OCCCO)cc2)O[C@@H]1c1ccccc1` the composite z-score was 2.4.
For `CC(C)[Si](OCC[C@H]1O[C@]2(C(=O)N(Cc3ccccc3)c3ccccc32)[C@@H](C)[C@@H]1[Si](C)(C)O)(C(C)C)C(C)C`, the composite z-score was 0.214.
`C[C@H]1COC(=O)[C@H](Cc2ccccc2)NC(=O)[C@@H](C)COC(=O)[C@H](Cc2ccccc2)NC1=O` gave a composite z-score of 0.359.
With `COc1ccc([Si](C)(C)[C@H]2[C@H](CC(=O)N3Cc4ccccc4C[C@H]3CO)O[C@@]3(C(=O)N(Cc4cccc(N5CCOC5=O)c4)c4ccccc43)[C@@H]2C)cc1` the composite z-score was -0.792.
`CO[C@H]1COC(=O)[C@@H](OCc2ccccc2)C=C[C@H](C)[C@@H](OC)COC(=O)[C@H](OCc2ccccc2)C=C[C@@H]1C` gave a composite z-score of -2.13.
Compound `C=C(COC)C(=O)CC[C@H](OC(=O)c1ccccc1-c1ccccc1C(=O)O)c1cccc(OCCO)c1` has a composite z-score of 3.03.
With `Cc1ccc(S[C@]2(C(=O)O)CC(=O)N(Cc3ccccc3)[C@@H]2c2ccc(CO)cc2)cc1` the composite z-score was 0.321.
In the case of `O=C(O)[C@@H]1Cc2c([nH]c3ccccc23)[C@@H](c2ccccc2)N1`, the composite z-score is reported as -0.106.
